Test results from PubChem BioAssay (NCI).
The panel holds about 83,000 compounds, 20% with a hit somewhere; the sample as a whole holds those more often.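 96-well plates, one dose, 48 hours. Percent growth reported; active if below 10.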 The source made the active and inactive calls.

Experiments:
Assay in all cases: NCI-60 one-dose screen, 48 h (100 = growth as untreated, 0 = no growth, -100 = all killed)
Settings in all cases: 10 µM unless noted
DU-145 prostate = system: DU-145 prostate
K-562 leukemia = system: K-562 leukemia
MALME-3M melanoma = system: MALME-3M melanoma
MDA-MB-231 breast = system: MDA-MB-231 breast
RXF 393 renal = system: RXF 393 renal
SF-268 CNS = system: SF-268 CNS
SF-295 CNS = system: SF-295 CNS
SF-539 CNS = system: SF-539 CNS
UACC-257 melanoma = system: UACC-257 melanoma
M14 melanoma = system: M14 melanoma

Measured: growth

Nc1c(C(=O)Nc2ccccn2)sc2nc3c(cc12)C(O)CCC3 (stereo not given)
active: RXF 393 renal 4.65% | SF-295 CNS 4.92% | SF-539 CNS 8.44%
inactive: DU-145 prostate 25% | K-562 leukemia 20.6% | MALME-3M melanoma 60.8% | MDA-MB-231 breast 67.1% | SF-268 CNS 44% | UACC-257 melanoma 53.2% | M14 melanoma 21.1%

CCN(CC)CCNC(=O)c1ccc(-c2nc3ccc4[nH]ncc4c3c3c2CCCC3)cc1
inactive: DU-145 prostate 53.5% | K-562 leukemia 30% | MALME-3M melanoma 79.1% | MDA-MB-231 breast 59.6% | RXF 393 renal 36.4% | SF-268 CNS 58.6% | SF-295 CNS 80.2% | SF-539 CNS 61.2% | UACC-257 melanoma 96.7% | M14 melanoma 52.9%

O=P(O)(O)OCC1OC(n2cnc3c(NCc4ccccc4)ncnc32)C(O)C1O (stereo not given)
inactive: K-562 leukemia 60.8% | MALME-3M melanoma 80.9% | MDA-MB-231 breast 10.6% | SF-268 CNS 36.3% | SF-295 CNS 52.4% | UACC-257 melanoma 115% | M14 melanoma 29.4%
active: DU-145 prostate -50.3% | RXF 393 renal -0.932% | SF-539 CNS 6.39%

N#C/C(=C\c1ccc(Cl)cc1Cl)C(=O)Nc1ncc(Cc2ccc(Cl)c(Cl)c2)s1
inactive: DU-145 prostate 99.3% | K-562 leukemia 25.5% | MALME-3M melanoma 93% | MDA-MB-231 breast 97.1% | RXF 393 renal 113% | SF-268 CNS 84% | SF-295 CNS 89.9% | SF-539 CNS 85.6% | UACC-257 melanoma 93.2% | M14 melanoma 53.8%

S=c1[nH]c2cc(Cl)ccc2o1
inactive: DU-145 prostate 102% | K-562 leukemia 90.7% | MALME-3M melanoma 102% | MDA-MB-231 breast 89% | RXF 393 renal 104% | SF-268 CNS 105% | SF-295 CNS 99.2% | SF-539 CNS 106% | UACC-257 melanoma 113% | M14 melanoma 94.3%

Cc1[nH]c(/C=C/C(=O)c2ccc(C(F)(F)F)c(F)c2)c(C)c1C(=O)NCC(C)C
inactive: DU-145 prostate 101% | K-562 leukemia 101% | MALME-3M melanoma 96.6% | MDA-MB-231 breast 99.4% | RXF 393 renal 93.8% | SF-268 CNS 95.8% | SF-295 CNS 90.9% | SF-539 CNS 96% | UACC-257 melanoma 99.2% | M14 melanoma 104%

C#CCOc1ccc2ncnc(Nc3cccc(NC(=O)CCl)c3)c2c1
inactive: DU-145 prostate 74% | K-562 leukemia 55.2% | MALME-3M melanoma 71.9% | MDA-MB-231 breast 73.7% | RXF 393 renal 79.6% | SF-268 CNS 60.6% | SF-295 CNS 106% | SF-539 CNS 84.4% | UACC-257 melanoma 80.3% | M14 melanoma 77.1%

Cc1c2ccccc2nc2c1ccc1cccnc12
inactive: DU-145 prostate 95.6% | K-562 leukemia 44.1% | MALME-3M melanoma 88.3% | MDA-MB-231 breast 103% | RXF 393 renal 108% | SF-268 CNS 99.8% | SF-295 CNS 89.3% | SF-539 CNS 100% | UACC-257 melanoma 72.3% | M14 melanoma 84.9%

CCCCSCC(=O)c1ccccc1
inactive: DU-145 prostate 103% | K-562 leukemia 97.3% | MALME-3M melanoma 89.6% | MDA-MB-231 breast 102% | RXF 393 renal 114% | SF-268 CNS 97.1% | SF-295 CNS 105% | SF-539 CNS 98.4% | UACC-257 melanoma 80.9% | M14 melanoma 99.4%

COc1cc(/C=C/c2cc(/C=C/c3ccc(O)c(OC)c3)n(C(=O)Nc3ccc(F)cc3)n2)ccc1O
active: DU-145 prostate 6.78% | K-562 leukemia 0.22% | MALME-3M melanoma 9.15% | RXF 393 renal -43.8% | SF-295 CNS -21.6% | SF-539 CNS 3.68% | M14 melanoma 2.69%
inactive: MDA-MB-231 breast 33.6% | SF-268 CNS 20.1% | UACC-257 melanoma 13.7%

Cn1cc(-c2nc(-c3c[nH]c4ccncc34)cs2)c2cc(Br)ccc21
active: DU-145 prostate -95.9% | K-562 leukemia -54.2% | MALME-3M melanoma -79.2% | MDA-MB-231 breast -80.7% | RXF 393 renal -94.4% | SF-268 CNS -73.7% | SF-295 CNS -78% | SF-539 CNS -98% | UACC-257 melanoma -46.4% | M14 melanoma -74.2%

O=C(Cn1nnc2ccccc21)Nc1ccc(-c2nc3ccccc3s2)cc1
inactive: DU-145 prostate 74% | K-562 leukemia 55.2% | MALME-3M melanoma 96.9% | MDA-MB-231 breast 94.7% | RXF 393 renal 99.9% | SF-268 CNS 92.4% | SF-295 CNS 84.7% | SF-539 CNS 71.2% | UACC-257 melanoma 94.5% | M14 melanoma 90.6%

COc1ccc2nc3ccccc3c(NCc3ccccc3)c2c1
inactive: DU-145 prostate 22.5% | MALME-3M melanoma 22.5% | MDA-MB-231 breast 27.8% | SF-268 CNS 44.2% | SF-295 CNS 19.7% | SF-539 CNS 11.8% | UACC-257 melanoma 27.1% | M14 melanoma 26%
active: K-562 leukemia 5.75% | RXF 393 renal 5.86%

Cc1ccc(S(=O)(=O)n2cc(C3C(Cl)C(=O)N3c3ccc(N4CCOCC4=O)cc3)c3ccccc32)cc1 (stereo not given)
inactive: DU-145 prostate 63.6% | K-562 leukemia 22.5% | MALME-3M melanoma 56.4% | MDA-MB-231 breast 16.5% | RXF 393 renal 65.5% | SF-268 CNS 57.9% | SF-295 CNS 82.5% | SF-539 CNS 28.1% | UACC-257 melanoma 74.3% | M14 melanoma 25.7%

C=C1C(=O)O[C@H]2[C@H]1CC/C(CNC(=O)c1cc3ccccc3[nH]1)=C\CC[C@@]1(C)O[C@@H]21
inactive: SF-295 CNS 42.3%
active: DU-145 prostate -87.7% | K-562 leukemia -20.6% | MALME-3M melanoma -28.9% | MDA-MB-231 breast -46.6% | RXF 393 renal -76% | SF-268 CNS -27.3% | SF-539 CNS -77.1% | UACC-257 melanoma -49.2% | M14 melanoma -57.1%

CN(C)c1ccc(C(=NO)c2ccc(N(C)C)cc2)cc1
active: SF-295 CNS 3.86%
inactive: DU-145 prostate 56% | K-562 leukemia 17% | MALME-3M melanoma 29.8% | MDA-MB-231 breast 63.5% | RXF 393 renal 33.5% | SF-268 CNS 50.6% | SF-539 CNS 33.7% | UACC-257 melanoma 41.4% | M14 melanoma 17.4%

COCC[C@H]1CCC/C=C/[C@@H]2C[C@H](O)C[C@H]2[C@H](O)/C=C/C(=O)O1
active: DU-145 prostate 6.25% | MALME-3M melanoma -24.4% | MDA-MB-231 breast -85.5% | RXF 393 renal -4.97% | SF-295 CNS -2.69% | M14 melanoma 9.75%
inactive: K-562 leukemia 10.4% | SF-268 CNS 12.6% | SF-539 CNS 28.3% | UACC-257 melanoma 16.7%

O=C1/C(=C/c2ccc(Br)cc2)COc2ccc(O)c(O)c21
inactive: SF-295 CNS 57.6%
active: DU-145 prostate 6.06% | K-562 leukemia 5.3% | MALME-3M melanoma -17.2% | MDA-MB-231 breast -4.69% | RXF 393 renal -49.2% | SF-268 CNS -36.7% | SF-539 CNS -94.2% | UACC-257 melanoma 9.86% | M14 melanoma 9.59%

Cc1cccc(-n2c(C)nc3ccc(N4CCCNC4=O)cc3c2=O)c1
inactive: DU-145 prostate 109% | K-562 leukemia 102% | MALME-3M melanoma 102% | MDA-MB-231 breast 106% | RXF 393 renal 116% | SF-268 CNS 105% | SF-295 CNS 101% | SF-539 CNS 91.9% | UACC-257 melanoma 105% | M14 melanoma 102%

CC1=C(C(=O)n2c3ccccc3c3ccccc32)C(c2cccc([N+](=O)[O-])c2)C(C(=O)n2c3ccccc3c3ccccc32)=C(C)N1
inactive: DU-145 prostate 103% | K-562 leukemia 95.8% | MALME-3M melanoma 88.9% | MDA-MB-231 breast 85% | RXF 393 renal 111% | SF-268 CNS 89.3% | SF-295 CNS 102% | SF-539 CNS 98.6% | UACC-257 melanoma 106% | M14 melanoma 100%

NC(CSC(c1ccccc1)(c1ccccc1)c1ccc2c(c1)OCO2)C(=O)O (stereo not given)
active: DU-145 prostate -26.3% | K-562 leukemia 8.25% | RXF 393 renal -5.81% | SF-295 CNS -27.6% | M14 melanoma -19.4%
inactive: MALME-3M melanoma 47.6% | MDA-MB-231 breast 19.8% | SF-268 CNS 38.8% | SF-539 CNS 13.4% | UACC-257 melanoma 32.6%

Cc1nn(-c2ccccc2)c(N2CCCCC2)c1/C=N/NC(=O)Cn1c(=O)sc2ccccc21
inactive: DU-145 prostate 95.8% | K-562 leukemia 43.4% | MALME-3M melanoma 101% | MDA-MB-231 breast 79% | RXF 393 renal 89.9% | SF-268 CNS 79.2% | SF-295 CNS 56.7% | SF-539 CNS 92.2% | UACC-257 melanoma 95.2% | M14 melanoma 72.2%

CO[C@H](C(=O)[C@@H](O)[C@@H](C)O)[C@@H]1Cc2cc3cc(O[C@H]4C[C@@H](O[C@H]5C[C@@H](O)[C@H](O)C(C)O5)[C@H](O)C(C)O4)c(C)c(O)c3c(O)c2C(=O)[C@H]1O[C@H]1C[C@@H](O[C@H]2C[C@@H](O[C@H]3C[C@@H](OC)[C@H](O)C(C)O3)[C@@H](O)C(C)O2)C(O)(O)C(C)O1 (stereo not given in full)
inactive: DU-145 prostate 19.5% | K-562 leukemia 12.1% | SF-268 CNS 26.3% | SF-295 CNS 12.4% | M14 melanoma 11.1%
active: MALME-3M melanoma -36.8% | MDA-MB-231 breast 5.02% | RXF 393 renal -57.9% | SF-539 CNS -0.417% | UACC-257 melanoma -20.5%

O=C1/C(=C/c2ccccc2[N+](=O)[O-])COc2ccc(O)cc21
active: MALME-3M melanoma -56.9% | MDA-MB-231 breast -16.2% | RXF 393 renal -9.95% | SF-539 CNS -49.9% | UACC-257 melanoma 0.865% | M14 melanoma -10.9%
inactive: DU-145 prostate 18.1% | K-562 leukemia 14.8% | SF-268 CNS 58.8% | SF-295 CNS 81.1%

O=C(/C=C/c1ccc(Br)cc1)c1ccc(-n2cc(CN3CCN(c4cc5c(cc4F)c(=O)c(C(=O)O)cn5C4CC4)CC3)nn2)cc1
inactive: DU-145 prostate 78.9% | K-562 leukemia 51.5% | MALME-3M melanoma 102% | MDA-MB-231 breast 80.1% | RXF 393 renal 88.4% | SF-268 CNS 72.6% | SF-295 CNS 87.6% | SF-539 CNS 83% | UACC-257 melanoma 95.8% | M14 melanoma 87%

O=C(c1ccc(Cl)cc1Cl)N1c2ccccc2Sc2ccccc21
active: K-562 leukemia -42.2%
inactive: DU-145 prostate 65.2% | MALME-3M melanoma 63.8% | MDA-MB-231 breast 68.8% | RXF 393 renal 70% | SF-268 CNS 50% | SF-295 CNS 53.1% | SF-539 CNS 41.8% | UACC-257 melanoma 64.3% | M14 melanoma 59.8%

COc1cc2c(cc1O)[C@@]1(C)[C@H](c3ccccc3Br)OC(=O)N1CC2
inactive: DU-145 prostate 101% | K-562 leukemia 75% | MALME-3M melanoma 83.1% | MDA-MB-231 breast 95.6% | RXF 393 renal 99.5% | SF-268 CNS 94.7% | SF-295 CNS 102% | SF-539 CNS 95.1% | UACC-257 melanoma 83.5% | M14 melanoma 88.3%
